Laboratory results from PubChem BioAssay AID1159580 (chemical genetic matrix, 2015).
Out of some 5,500 compounds screened, about 2,000 (36%) were called active. About 18% were inconclusive and are not listed. No stated cut-off is given here; in the data, active means normalized growth mostly below about 0.91 (no sharp cut-off); inconclusive means no clear call, values can overlap the other calls; inactive means mostly above about 0.92. The list shows a part of the results.

Test: chemical genetic growth profiling, strain panel (AID 1159580);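 further: tested at 20 µM; growth read once vehicle control cultures reached saturation at 30 °C; 1 = growth at the plate median or of vehicle wells; lower values mean less growth of the strain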
Conditions: S. cerevisiae deletion strains, growth OD

Measured: normalized growth

CC1=C(O)C(=O)C=C2C1=CC=C1[C@@]2(C)CC[C@@]2(C)[C@@H]3C[C@](C)(C(=O)O)CC[C@]3(C)CC[C@]12C
inactive: locus YKL009W, strain mrt4, hits give low values 0.908 | locus YKL085W, strain MDH1 (second series), hits give low values 0.941 | locus YKL085W, strain MDH1, hits give low values 0.941 | locus YNL298W, strain CLA4, hits give low values 0.918 | locus YNL322C, strain KRE1 (second series), hits give low values 0.937 | locus YOL012C, strain htz1 0.278
active: locus YJR066W, strain TOR1, hits give low values 0.792 | locus YKL068W, hits give low values 0.895 | locus YKL160W, strain elf1, hits give low values 0.541 | locus YKL190W, strain CNB1, hits give low values 0.315 | locus YKR001C, strain vps1, hits give low values 0.13 | locus YKR026C, strain gcn3, hits give low values 0.852 | locus YKR091W, strain srl3, hits give low values 0.843 | locus YLL001W, strain dnm1, hits give low values 0.617 | locus YLL026W, hits give low values 0.74 | locus YLL041C, strain sdh2, hits give low values 0.764 | locus YLR027C, strain aat2, hits give low values 0.502 | locus YLR039C, strain RIC1, hits give low values 0.157 | locus YLR058C, strain SHM2, hits give low values 0.224 | locus YLR102C, strain apc9, hits give low values 0.83 | locus YLR113W, strain HOG1, hits give low values 0.472 | locus YLR221C, strain rsa3, hits give low values 0.419 | locus YLR258W, strain gsy2, hits give low values 0.541 | locus YLR262C, strain YPT6 (second series), hits give low values 0.149 | locus YLR262C, strain YPT6, hits give low values 0.182 | locus YLR268W, strain sec22, hits give low values 0.355 | locus YLR320W, strain mms22, hits give low values 0.256 | locus YLR330W, strain CHS5, hits give low values 0.253 | locus YLR342W, strain FKS1 (second series), hits give low values 0.336 | locus YLR342W, strain FKS1, hits give low values 0.387 | locus YLR357W, strain rsc2, hits give low values 0.731 | locus YLR370C, strain arc18, hits give low values 0.704 | locus YLR371W, strain rom2, hits give low values 0.418 | locus YLR384C, strain iki3, hits give low values 0.759 | locus YLR418C, strain cdc73, hits give low values 0.176 | locus YML016C, strain PPZ1, hits give low values 0.547 | locus YML032C, strain rad52, hits give low values 0.533 | locus YML120C, strain ndi1, hits give low values 0.608 | locus YML124C, strain tub3, hits give low values 0.738 | locus YMR058W, strain fet3, hits give low values 0.0928 | locus YMR078C, strain ctf18, hits give low values 0.472 | locus YMR125W, strain sto1, hits give low values 0.827 | locus YMR129W, hits give low values 0.795 | locus YMR205C, strain PFK2, hits give low values 0.337 | locus YMR223W, strain ubp8, hits give low values 0.581 | locus YMR231W, strain pep5, hits give low values 0.365 | locus YMR263W, strain SAP30, hits give low values 0.561 | locus YMR307W, strain GAS1, hits give low values 0.252 | locus YNL067W, strain RPL9B, hits give low values 0.518 | locus YNL071W, strain lat1, hits give low values 0.11 | locus YNL183C, strain NPR1, hits give low values 0.728 | locus YNL209W, strain ssb2, hits give low values 0.303 | locus YNL233W, strain BNI4, hits give low values 0.287 | locus YNL248C, strain rpa49, hits give low values 0.708 | locus YNL250W, strain rad50, hits give low values 0.887 | locus YNL271C, strain bni1, hits give low values 0.882 | locus YNL307C, strain MCK1, hits give low values 0.093 | locus YNR049C, strain mso1, hits give low values 0.781 | locus YNR052C, strain pop2, hits give low values 0.664 | locus YOL147C, strain pex11, hits give low values 0.137 | locus YOR001W, strain rrp6, hits give low values 0.678 | locus YOR061W, strain CKA2, hits give low values 0.509 | locus YOR069W, strain VPS5, hits give low values 0.638 | locus YOR070C, strain gyp1, hits give low values 0.449 | locus YOR080W, strain dia2, hits give low values 0.674 | locus YOR083W, strain WHI5, hits give low values 0.624 | locus YOR106W, strain vam3, hits give low values 0.244 | locus YOR136W, strain idh2, hits give low values 0.765 | locus YOR144C, strain elg1, hits give low values 0.304 | locus YOR184W, strain ser1, hits give low values 0.173 | locus YOR231W, strain MKK1, hits give low values 0.75 | locus YOR265W, strain rbl2, hits give low values 0.552 | locus YOR270C, strain vph1, hits give low values 0.236 | locus YOR290C, strain snf2, hits give low values 0.249 | locus YOR316C, strain cot1, hits give low values 0.698 | locus YPL051W, strain arl3, hits give low values 0.209 | locus YPL078C, strain atp4, hits give low values 0.528 | locus YPL106C, strain sse1, hits give low values 0.435 | locus YPL240C, strain hsp82, hits give low values 0.444 | locus YPL241C, strain CIN2, hits give low values 0.565 | locus YPL256C, strain CLN2, hits give low values 0.663 | locus YPR119W, strain clb2, hits give low values 0.61 | locus YPR141C, strain kar3, hits give low values 0.886 | locus YPR163C, strain tif3, hits give low values 0.257 | locus YPR167C, strain met16, hits give low values 0.538 | strain wtn01, hits give low values 0.436
